Data: PubChem BioAssay
Active and inactive are the calls of the source. Unless noted, the rule behind the calls is not given here.

Experiments:
[1] = tested on: Wnt5a (protein binding on small-molecule microarray); assay: small molecules binding Wnt5a protein – biophysical, small-molecule microarray, 635/667 nm fluorescence, primary screen (AID 1142); settings: 635 nm fluorescence, higher = more signal;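 note: fluorescence read at 667 nm with signal to noise per printed feature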
[2] = ATP-based viability of Huh7 replicon cells – cell-based, CellTiter-Glo luminescence, basal, 48 h, cytotoxicity control for HCV replication inhibitor project, primary screen (AID 1143); settings: higher = more signal, called active from +8 up or from −8 down;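 note: Huh7 hepatoma cells carrying a hepatitis C replication reporter with no stimulus; test concentration not given here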
[3] = Pseudomonas biofilm growth suppression – PAO1 strain, BacTiter-Glo luminescence, LB-PBS, primary screen (AID 1144); settings: P. aeruginosa PAO1 biofilm, 12 h, higher = more signal
[4] = basal CRE-LacZ reporter activity in PC12 – cell-based, unstimulated, primary screen (AID 1145); settings: no forskolin, luminescence, 4.5 h, higher = more signal, called active from +8 up or from −8 down
[5] = forskolin-driven CRE-LacZ activity in PC12 – cell-based, CRE-LacZ reporter, forskolin-stimulated, primary screen (AID 1146); settings: luminescence, 4.5 h, higher = more signal, called active from +8 up or from −8 down;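 note: PC12 cells with 6xCRE LacZ reporter stimulated by forskolin 10 µM; beta-galactosidase reporter signal reflecting CREB driven transcription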
[6] = molecular target: Streptavidin (Streptomyces avidinii) (UniProt P22629); assay: compounds binding control protein streptavidin – biophysical, small-molecule microarray, 635/667 nm fluorescence, artefact control for SMM compound annotation, primary screen (AID 1147); settings: higher = more signal;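 note: signal reflects streptavidin binding to arrayed compounds as a control protein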
[7] = probe aInhba binding on compound microarray – biochemical, small-molecule microarray, 635/667 nm fluorescence, primary screen (AID 1148); settings: higher = more signal;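 note: score merges 667nm spot fluorescence with signal-to-noise for antibody binding to printed compounds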
[8] = molecular target: Torsin-1A (Homo sapiens) (UniProt O14656); assay: TOR1A wild-type binding on microarray – cell lysate, small-molecule microarray, lysate, 635/667 nm, primary screen (AID 1149); settings: COS7 hTOR1A-WT lysate, 635 nm fluorescence, higher = more signal
[9] = molecular target: Torsin-1A (Homo sapiens) (UniProt O14656); assay: torsin A mutant lysate binding on microarrays – cell lysate, small-molecule microarray, COS7 lysate, 635/667 nm fluorescence, primary screen (AID 1150); settings: COS7 hTOR1A mutant lysate, 635 nm fluorescence, higher = more signal;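 note: score pools 667 nm emission and signal to noise measuring lysate protein binding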
[10] = tested on: Sonic hedgehog protein (Shh); assay: Sonic hedgehog microarray binding compounds – biochemical, small-molecule microarray, 635/667 nm fluorescence, primary screen (AID 1151); settings: 635 nm fluorescence, higher = more signal;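 note: Shh protein binding to compounds spotted on small-molecule microarray slides; score combines spot fluorescence intensity with signal-to-noise across triplicate slides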

Chain of Streptavidin (Streptomyces avidinii) (P22629 whole entry, looked up): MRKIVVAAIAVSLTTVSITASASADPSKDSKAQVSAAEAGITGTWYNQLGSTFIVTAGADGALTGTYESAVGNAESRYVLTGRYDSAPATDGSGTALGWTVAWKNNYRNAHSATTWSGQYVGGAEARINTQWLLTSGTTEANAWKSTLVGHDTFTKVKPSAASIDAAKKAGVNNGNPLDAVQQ
Chain of Torsin-1A (Homo sapiens) (O14656 whole entry, looked up): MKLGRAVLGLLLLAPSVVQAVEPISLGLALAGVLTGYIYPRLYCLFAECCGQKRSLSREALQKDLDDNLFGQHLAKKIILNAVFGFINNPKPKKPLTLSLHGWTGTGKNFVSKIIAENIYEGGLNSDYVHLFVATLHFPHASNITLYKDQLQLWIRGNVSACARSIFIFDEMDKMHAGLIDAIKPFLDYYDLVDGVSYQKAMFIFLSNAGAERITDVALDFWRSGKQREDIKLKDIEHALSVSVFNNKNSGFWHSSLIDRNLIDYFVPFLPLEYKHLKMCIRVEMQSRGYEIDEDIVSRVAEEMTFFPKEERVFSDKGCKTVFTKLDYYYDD

SMILES	composite z-score [1]	z-score [2]	z-score [3]	z-score [4]	z-score [5]	composite z-score [6]	composite z-score [7]	composite z-score [8]	composite z-score [9]	composite z-score [10]
COCC(=C=CC[C@H](O)c1ccc(CO)o1)CCO	0.181	-0.25 (inactive)	0.308 (inactive)	1.51 (inactive)	-0.255 (inactive)	0.141	-0.003	0.494	0.246	1.99
COCCOC(=O)N1C(=O)[C@@]2(c3cc(C#CCC(C(=O)OC)C(=O)OC)ccc31)[C@H](c1ccc(OCCO)cc1)N1[C@H](c3ccccc3)[C@H](c3ccccc3)OC(=O)[C@H]1[C@@H]2C(=O)N1CCc2cc(OC)c(OC)cc2C1	0.575	-1.35 (inactive)	-0.119 (inactive)	-0.0607 (inactive)	0.936 (inactive)	0.918	-0.0087	0.843	0.769	1.8
C=CCC(OC(C)=O)[C@@H]1[C@@H](N(Cc2ccc(-c3cccc(C(F)(F)F)c3)o2)C(=O)c2ccc(-c3ccccc3)cc2)c2cc(OCCCO)ccc2N1C(=O)Cc1ccc2ccccc2c1 (stereo not given in full)	-0.276	-0.165 (inactive)	-0.184 (inactive)	0.572 (inactive)	0.368 (inactive)	-0.368	-0.113	-1.21	-1.1	-0.0629
CCOc1cc(C(O)C2C=CC3C(=O)NC(=O)C3N2Nc2ccc(Cl)cc2Cl)ccc1O (stereo not given)	-0.0753	0.625 (inactive)	-0.542 (inactive)	1 (inactive)	-0.323 (inactive)	-0.431	0.0427	-0.662	-0.141	-0.479
COCCOC(=O)N1C(=O)[C@@]2(c3ccccc31)[C@H](c1ccc(O)cc1)N1[C@H](c3ccccc3)[C@H](c3ccccc3)OC(=O)[C@H]1[C@@H]2C(=O)N1CCN(c2ncccn2)CC1	0.019	-3.19 (inactive)	0.109 (inactive)	-0.598 (inactive)	1.09 (inactive)	-0.0184	0.361	0.432	0.997	1.4
CO[C@H]1O[C@H](CO)[C@@H](OC(=O)Nc2ccccc2)[C@H](OC(=O)c2cc3ccccc3[nH]2)[C@H]1OC(=O)c1cc2ccccc2[nH]1	0.411	-4.49 (inactive)	-0.735 (inactive)	-0.211 (inactive)	-0.331 (inactive)	-0.265	0.0636	0.289	0.311	1.3
